Measurements taken from the supplement of paper PMC11537057.
Counter-ions that a name gives are not always drawn. The campaign covered roughly 1,700 compounds. About 15 (0.9%) showed activity. The entries come from a sample that favours actives as a whole. Unmarked numbers belong to inactive results.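 Rule for the calls: active = infection cut by 80% or more with cell growth above 90% in both runs; inactive = the rest.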

System: HSV-1 strain 17 YFP-ICP4 in A549
Assay: HSV-1 infection relative to DMSO (ICP4-YFP per H2B-RFP signal); higher = more viral infection (less antiviral activity), active = hit call of the paper
Conditions: 10 µM; 48 h; MOI: 0.1
Experimental: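 Selleck FDA-approved library (L1300) screened in duplicate at 10 µM on A549 H2B-mRuby cells in 384-well plates, infected with HSV-1 strain 17 YFP-ICP4 at MOI 0.1 one hour before drug addition. Imaged after 2 days at 37°C. Cell growth (H2B-RFP) and infection (ICP4-YFP) are expressed as % of DMSO-treated wells. Hits: growth >90% and infection <20% of DMSO.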

Row | SMILES | HSV-1 infection
1 | Cc1c(O)cccc1C(=O)N[C@@H](CSc1ccccc1)[C@H](O)CN1C[C@H]2CCCC[C@H]2C[C@H]1C(=O)NC(C)(C)C [Nelfinavir Mesylate] | 9.57% (active)
2 | Cc1c(C(C)C)c(=O)n(-c2ccccc2)n1C [Propyphenazone (4-Isopropylantipyrine)] | 98.5%
3 | CCCCCCC(=O)O[C@H]1CC[C@H]2[C@@H]3CCC4=CC(=O)CC[C@]4(C)[C@H]3CC[C@]12C [Testosterone Enanthate] | 66.7%
4 | C=C[C@@H]1C[C@]1(NC(=O)[C@@H]1C[C@@H]2CN1C(=O)[C@H](C(C)(C)C)NC(=O)O[C@@H]1C[C@H]1CCCCCc1nc3ccc(OC)cc3nc1O2)C(=O)NS(=O)(=O)C1CC1 [Grazoprevir] | 119%
5 | CCCCCCCCCCCCC[N+](C)(C)Cc1ccccc1 [Benzalkonium chloride] | 65.3%
6 | NC(=O)[C@@H](CCC(F)(F)F)N(Cc1ccc(-c2ncon2)cc1F)S(=O)(=O)c1ccc(Cl)cc1 | 95.4%
7 | CCNC(=O)[C@@H]1CCCN1C(=O)[C@H](CCCN=C(N)N)NC(=O)[C@H](CC(C)C)NC(=O)[C@@H](C)NC(=O)[C@H](Cc1ccc(O)cc1)NC(=O)[C@H](CO)NC(=O)[C@H](Cc1c[nH]c2ccccc12)NC(=O)[C@H](Cc1cnc[nH]1)NC(=O)[C@@H]1CCC(=O)N1 [Alarelin Acetate] | 90.9%
8 | CC1=C(C(=O)OC(C)C)C(c2cccc([N+](=O)[O-])c2)C(C(=O)OC2CN(C(c3ccccc3)c3ccccc3)C2)=C(N)N1 (centres undefined) [Azelnidipine] | 121%
9 | O=C1/C(=C2\Nc3ccc(S(=O)(=O)O)cc3C2=O)Nc2ccc(S(=O)(=O)O)cc21 [Indigo carmine] | 101%
10 | C[C@@H](O)[C@H]1C(=O)N2C(C(=O)O)=C(S[C@@H]3CN[C@H](C(=O)Nc4cccc(C(=O)O)c4)C3)[C@H](C)[C@H]12 [Ertapenem sodium] | 109%
11 | CCC[C@@H]1C[C@@H](C(=O)N[C@@H]([C@H]2O[C@H](SC)[C@H](O)[C@@H](O)[C@H]2O)[C@H](C)Cl)N(C)C1 [Clindamycin] | 83.9%
12 | CCC[C@@H]1C[C@@H](C(=O)N[C@@H]([C@H]2O[C@H](SC)[C@H](O)[C@@H](O)[C@H]2O)[C@H](C)Cl)N(C)C1 [Clindamycin HCl] | 87.2%
13 | CCC[C@@H]1C[C@@H](C(=O)N[C@@H]([C@H]2O[C@H](SC)[C@H](OP(=O)(O)O)[C@@H](O)[C@H]2O)[C@H](C)Cl)N(C)C1 [Clindamycin Phosphate] | 125%
14 | CCC[C@@H]1C[C@@H](C(=O)N[C@@H]([C@H]2O[C@H](SC)[C@H](O)[C@@H](O)[C@H]2O)[C@@H](C)O)N(C)C1 [Lincomycin Hydrochloride Monohydrate] | 86.4%
15 | CCC[C@@H]1C[C@@H](C(=O)N[C@@H]([C@H]2O[C@H](SC)[C@H](O)[C@@H](O)[C@H]2O)[C@@H](C)O)N(C)C1 [Lincomycin HCl] | 15.9% (active)
16 | CC(C)C(Br)C(=O)NC(N)=O (centres undefined) [Bromisoval] | 117%
17 | N#Cc1ccc(Oc2ccc3c(c2)COB3O)cc1 [Crisaborole (AN2728)] | 95.1%

Row | SMILES | HSV-1 infection
18 | CNC(C)Cc1ccccc1OC (centres undefined) [Methoxyphenamine Hydrochloride] | 110%
19 | Nc1nc(CC(=O)Nc2ccc(CCNC[C@H](O)c3ccccc3)cc2)cs1 [Mirabegron] | 104%
20 | O=C(O)CCn1c2c(c3ccccc31)C[C@H](NS(=O)(=O)c1ccc(F)cc1)CC2 [Ramatroban] | 96.2%
21 | O=C(NC[C@H](O)CO)c1ccncc1Nc1ccc(I)cc1F | 34.8%
22 | CC[C@H](C)[C@@H]1NC(=O)[C@H](Cc2ccc(O)cc2)NC(=O)[C@@H](N)CSSC[C@@H](C(=O)N2CCC[C@H]2C(=O)N[C@@H](CC(C)C)C(=O)NCC(N)=O)NC(=O)[C@H](CC(N)=O)NC(=O)[C@H](CCC(N)=O)NC1=O [Oxytocin (Syntocinon)] | 82.7%
23 | CCS(=O)(=O)N1CCN(c2ccc(Nc3ncc(C(N)=O)c(NC4CC4)n3)cc2)CC1 | 25.3%
24 | CC(C)C[C@H](NC(=O)CNC(=O)[C@H](Cc1ccc(O)cc1)NC(=O)[C@H](CO)NC(=O)[C@H](Cc1c[nH]c2ccccc12)NC(=O)[C@H](Cc1cnc[nH]1)NC(=O)[C@@H]1CCC(=O)N1)C(=O)N[C@@H](CCCNC(=N)N)C(=O)N1CCC[C@H]1C(=O)NCC(N)=O [Gonadorelin Acetate] | 117%
25 | NCC(=O)O [Glycine] | 95.8%
26 | CCCN(CCc1cccs1)[C@H]1CCc2c(O)cccc2C1 [Rotigotine] | 27.9%
27 | CCCCCCCN(CC)CCCC(O)c1ccc(NS(C)(=O)=O)cc1 (centres undefined) [Ibutilide Fumarate] | 84.3%
28 | O.O.O.O=C([O-])C1[O][Sb]2[O]C(=O)C([O]2)C(C(=O)[O-])[O][Sb]2[O]C(=O)C1[O]2.[K+].[K+] (centres undefined) [Antimonyl potassium tartrate trihydrate] | 80.2%
29 | COC(=O)C1=C(C#N)NC(C)=C(C(=O)OC(C)C)C1c1cccc([N+](=O)[O-])c1 (centres undefined) [Nilvadipine] | 95.1%
30 | Cc1onc(-c2c(F)cccc2Cl)c1C(=O)N[C@@H]1C(=O)N2[C@@H]1SC(C)(C)[C@@H]2C(=O)O [Flucloxacillin sodium] | 114%
31 | O=C(Nc1cccc2c(=O)cc(-c3nnn[nH]3)oc12)c1ccc(OCCCCc2ccccc2)cc1 [Pranlukast] | 79.1%
32 | OB1OCc2cc(F)ccc21 [Tavaborole (AN-2690)] | 115%
33 | CCOc1cc(N)c(Cl)cc1C(=O)NCC1CN(Cc2ccc(F)cc2)CCO1 (centres undefined) [Mosapride] | 97.6%
34 | CCOc1cc(N)c(Cl)cc1C(=O)NCC1CN(Cc2ccc(F)cc2)CCO1 (centres undefined) [Mosapride Citrate] | 96.7%
